{
  "source": "the OligoGym collection",
  "data": [
    {"molecular_target": "FGA", "experiment": "pooled miR-30 sensor sort-seq; sequence = guide strand", "conditions": "shRNA", "values": [
      {"sequence": "TAAATTGTTTGCTGTAACTTGA", "sensor-assay potency score (higher = more potent)": -0.0308},
      {"sequence": "TAGACTTCTGCACAGTTCTCTT", "sensor-assay potency score (higher = more potent)": -0.561},
      {"sequence": "TTGATTGACTTCATCAATCAAC", "sensor-assay potency score (higher = more potent)": -0.764},
      {"sequence": "TGTCTTTCCACAACCCTTGGGC", "sensor-assay potency score (higher = more potent)": 0.289},
      {"sequence": "TATTCTGTTTGTAAAATCTTGA", "sensor-assay potency score (higher = more potent)": -0.477}
    ]},
    {"molecular_target": "FGF1", "experiment": "pooled miR-30 sensor sort-seq; sequence = guide strand", "conditions": "shRNA", "values": [
      {"sequence": "TTTCCAGGAACAAACATTCCTC", "sensor-assay potency score (higher = more potent)": -0.373},
      {"sequence": "TTCTCTGCATGCTTCTTGGATA", "sensor-assay potency score (higher = more potent)": -0.722},
      {"sequence": "TTGGATATATAGGTGTTGTAAT", "sensor-assay potency score (higher = more potent)": -0.998},
      {"sequence": "ATTTGGTGTCTGTGAGCCGTAT", "sensor-assay potency score (higher = more potent)": -0.909},
      {"sequence": "TAAACTTCTCGGTCAGGGCTGT", "sensor-assay potency score (higher = more potent)": 0.184},
      {"sequence": "TTTGGTGTCTGTGAGCCGTATA", "sensor-assay potency score (higher = more potent)": -0.694},
      {"sequence": "TAGTGAGTCCGAGGACCGCGTT", "sensor-assay potency score (higher = more potent)": -1.55},
      {"sequence": "TAATGGTTCTCCTCCAGCCTTT", "sensor-assay potency score (higher = more potent)": -0.798},
      {"sequence": "TCATTTGGTGTCTGTGAGCCGT", "sensor-assay potency score (higher = more potent)": -0.0568},
      {"sequence": "TGAATGTGCTGGTCGCTCCTGT", "sensor-assay potency score (higher = more potent)": -0.0696},
      {"sequence": "TTGGGCTTCTTGTAATTCCCTG", "sensor-assay potency score (higher = more potent)": -0.211},
      {"sequence": "AACAAGATTGCTTTCTGGCCAT", "sensor-assay potency score (higher = more potent)": -0.264},
      {"sequence": "TTGCAGCTCCCATTCTTCTTGA", "sensor-assay potency score (higher = more potent)": -1.07},
      {"sequence": "TTGCTTTCTGGCCATAGTGAGT", "sensor-assay potency score (higher = more potent)": -1.34},
      {"sequence": "TATATAGGTGTTGTAATGGTTC", "sensor-assay potency score (higher = more potent)": -0.522},
      {"sequence": "TTCCAGGAACAAACATTCCTCA", "sensor-assay potency score (higher = more potent)": -0.434},
      {"sequence": "TTCTTGGATATATAGGTGTTGT", "sensor-assay potency score (higher = more potent)": -1.22},
      {"sequence": "AGGCAGATTAAACTTCTCGGTC", "sensor-assay potency score (higher = more potent)": -1.58},
      {"sequence": "TGGGCTTCTTGTAATTCCCTGG", "sensor-assay potency score (higher = more potent)": -0.134},
      {"sequence": "TTCTTCTCTGCATGCTTCTTGG", "sensor-assay potency score (higher = more potent)": -0.847},
      {"sequence": "TTTGCAGCTCCCATTCTTCTTG", "sensor-assay potency score (higher = more potent)": -0.462},
      {"sequence": "TCTGGCCATAGTGAGTCCGAGG", "sensor-assay potency score (higher = more potent)": -1.16},
      {"sequence": "TTTCTGGCCATAGTGAGTCCGA", "sensor-assay potency score (higher = more potent)": -0.918},
      {"sequence": "TTAAACTTCTCGGTCAGGGCTG", "sensor-assay potency score (higher = more potent)": -0.0976}
    ]},
    {"molecular_target": "FGF23", "experiment": "pooled miR-30 sensor sort-seq; sequence = guide strand", "conditions": "shRNA", "values": [
      {"sequence": "TTGCCTCTGAAATCCATGCAGA", "sensor-assay potency score (higher = more potent)": -1.09},
      {"sequence": "TAATGGGTCACTGGCCATCGGG", "sensor-assay potency score (higher = more potent)": -1.63},
      {"sequence": "TTCTTGTGGATCTGCAGGTGGT", "sensor-assay potency score (higher = more potent)": -1.08},
      {"sequence": "TGGAACCTGCAGTTCTCCGGGT", "sensor-assay potency score (higher = more potent)": -0.566},
      {"sequence": "AATGTTGCCTCTGAAATCCATG", "sensor-assay potency score (higher = more potent)": -1.53},
      {"sequence": "TTCTGCTCATCACACCTGTAAT", "sensor-assay potency score (higher = more potent)": -1.67},
      {"sequence": "TGGATCTGCAGGTGGTAGCTGT", "sensor-assay potency score (higher = more potent)": -0.923},
      {"sequence": "TTGGAACCTGCAGTTCTCCGGG", "sensor-assay potency score (higher = more potent)": 0.14},
      {"sequence": "ATCCTCTGATCTGATCATCAGG", "sensor-assay potency score (higher = more potent)": -1.39},
      {"sequence": "TCCATGCAGAGGTATCTTCTGC", "sensor-assay potency score (higher = more potent)": -1.48},
      {"sequence": "TATCTTCTGCTCATCACACCTG", "sensor-assay potency score (higher = more potent)": 0.064}
    ]}
  ]
}
